Among the data in PubChem BioAssay (EPA / NIEHS) are AC50 and outcome values, retold here.

A short description of experiment [1]: CCTE_Mundy_HCI_hNP1_Casp3_7: CCTE's Caspase-Glo 3/7 Assay in human neuroprogenitor cells for Apoptosis, Mundy Lab (AID 2284240). In outline: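 Neuroepithelial-lineage stem cells from WA09 embryonic cells were treated with chemicals after 40–44 h of culture. Twenty-four hours later, caspase-3/7 activation was detected luminescently after a 30 min room-temperature reagent step, with DMSO as baseline.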

Experiment [2] can be described thus: CCTE_Mundy_HCI_hNP1_CellTiter: CCTE's Cell Titer-Glo 2 Assay in human neuroprogenitor cells for Viability, Mundy Lab (AID 2284241; active = hit-call score of the fitted dose curve at least 0.9, where 1 is the maximum;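 also: a hit is a drop in ATP luminescence versus DMSO meaning reduced viability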). In outline: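 Measures ATP content in human neural progenitors derived from WA09 embryonic cells. Read-out at 26.5 hours after dosing, with DMSO serving as the negative control and baseline.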
Experiment [3] can be described thus: CCTE_Mundy_HCI_Cortical_Synap_Neur_Matur_NeuronCount: CCTE's Synaptogenesis and Neurite Maturation Assay in rat cortical cells for Neuron Count, Mundy Lab (AID 2284242; active = hit-call score of the fitted dose curve at least 0.9, where 1 is the maximum;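 as to AC50: neuron number from Hoechst nuclei and MAP2 staining by high-content imaging; hits reduce neuron count versus DMSO baseline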). In outline:
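Rat cortical cultures; AraC DIV 5; chemical dosing + media change DIV 7 to DIV 12 (288.33 h readout). Fix, Hoechst, anti-MAP2/anti-synaptophysin immunostain; HCI neuron count vs DMSO baseline.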

Read-out in experiment [4]: Collagen I, COL1A1 (gene 1277)
The experiment is described as follows: BSK_MyoF_CollagenI: BioMAP Diversity Plus: MyoF Assay for Collagen I Biomarker Activity (AID 2284238). The note with it: primary human lung fibroblasts. In outline:
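Collagen I levels measured by ELISA on human lung fibroblast cultures 24 h post-dosing, with curve fitting in the positive direction relative to DMSO; SRB staining of parallel wells marked cytotoxicity.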

Read-out in experiment [5]: Collagen III, COL3A1 (gene 1281)
The experiment is described as follows: BSK_MyoF_CollagenIII: BioMAP Diversity Plus: MyoF Assay for Collagen III Biomarker Activity (AID 2284239). To be noted: primary human lung fibroblasts. In outline: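 Collagen III biomarker quantified by ELISA in human lung fibroblast cultures 24 h after dosing. Activity fitted in the positive direction against DMSO as baseline.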

Read-out in experiment [6]: Basic fibroblast growth factor (bFGF), FGF2 (gene 2247)
The experiment is described as follows: BSK_MyoF_bFGF: BioMAP Diversity Plus: MyoF Assay for Basic fibroblast growth factor (bFGF) Biomarker Activity (AID 2284246). To be noted: primary human lung fibroblasts. The essentials:
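Primary human lung fibroblast culture, 24 h compound exposure; ELISA read-out of bFGF. Positive-direction fit vs DMSO baseline. Cytotoxicity: SRB stain (0.1% SRB, 10% TCA fixation, 560 nm) in parallel wells.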

Read-out in experiment [7]: Collagen IV, COL4A1 (gene 1282)
The experiment in a line: BSK_MyoF_CollagenIV: BioMAP Diversity Plus: MyoF Assay for Collagen IV Biomarker Activity (AID 2284247). To be noted: primary human lung fibroblasts. In outline:
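ELISA read-out of Collagen IV in lung fibroblast cultures, 24 h post-dosing; gain of signal relative to DMSO vehicle baseline defines activity.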

Read-out in experiment [8]: Monokine induced gamma interferon (MIG), CXCL9 (gene 4283)
The experiment in a line: BSK_KF3CT_MIG: BioMAP Diversity Plus: KF3CT Assay for Monokine induced gamma interferon (MIG) Biomarker Activity (AID 2284248). The note with it: primary human keratinocytes with fibroblasts. In outline: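 Parallel cultures were stained with SRB (560 nm) to check cytotoxicity. MIG was quantified by ELISA in a primary human skin keratinocyte/fibroblast co-culture 24 h post-dosing, with gain of signal fitted relative to DMSO.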

Read-out in experiment [9]: Vascular cell adhesion molecule 1 (VCAM1), VCAM1 (gene 7412)
The experiment in a line: BSK_BF4T_VCAM1: BioMAP Diversity Plus: BF4T Assay for Vascular cell adhesion molecule 1 (VCAM1) Biomarker Activity (AID 2284249). The note with it: primary human bronchial epithelial cells with fibroblasts. In outline:
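Cell-surface VCAM-1 quantified by ELISA after 24 h chemical exposure of human bronchial epithelial/dermal fibroblast co-cultures, with SRB staining in parallel wells for cytotoxicity; DMSO baseline, positive-direction fitting.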

Read-out in experiment [10]: Collagen I, COL1A1 (gene 1277)
The experiment is described as follows: BSK_hDFCGF_CollagenI: BioMAP Diversity Plus: hDFCGF Assay for Collagen I Biomarker Activity (AID 2284250). The note with it: primary human foreskin fibroblasts. The essentials:
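ELISA read-out of Collagen I in human dermal foreskin fibroblast cultures, 24 h after dosing. Gain of signal versus DMSO vehicle defines activity.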

Read-out in experiment [11]: Interferon-inducible T-cell alpha chemoattractant (ITAC), CXCL11 (gene 6373)
The experiment in a line: BSK_hDFCGF_ITAC: BioMAP Diversity Plus: hDFCGF Assay for Interferon-inducible T-cell alpha chemoattractant (ITAC) Biomarker Activity (AID 2284251). To be noted: primary human foreskin fibroblasts. The essentials:
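Chemical dosing of primary human foreskin fibroblast cultures preceded ELISA measurement of I-TAC at 24 h. Response was analysed in the positive direction using DMSO as baseline, while parallel SRB staining measured cytotoxicity.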

Read-out in experiment [12]: Plasminogen activator inhibitor-1 (PAI1), SERPINE1 (gene 5054)
The experiment in a line: BSK_KF3CT_PAI1: BioMAP Diversity Plus: KF3CT Assay for Plasminogen activator inhibitor-1 (PAI1) Biomarker Activity (AID 2284252). To be noted: primary human keratinocytes with fibroblasts. In outline:
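Keratinocyte + dermal fibroblast co-culture (human primary); 24 h post-dose; PAI-1 by ELISA; gain-of-signal fit vs DMSO control.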

Read-out in experiment [13]: Monocyte Chemoattractant Protein-1 (MCP1), CCL2 (gene 6347)
The experiment is described as follows: BSK_IMphg_MCP1: BioMAP Diversity Plus: IMphg Assay for Monocyte Chemoattractant Protein-1 (MCP1) Biomarker Activity (AID 2284253). To be noted: primary human endothelial cells with macrophages. The essentials:
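ELISA readout of MCP-1 at 24 hours in IMphg co-cultures of venular endothelial cells and macrophages, normalised to DMSO; parallel cultures stained with sulforhodamine B for overt cytotoxicity.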

Read-out in experiment [14]: Interleukin-8 (IL8), CXCL8 (gene 3576)
The experiment in a line: BSK_KF3CT_IL8: BioMAP Diversity Plus: KF3CT Assay for Interleukin-8 (IL8) Biomarker Activity (AID 2284254). The note with it: primary human keratinocytes with fibroblasts. The essentials: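 IL-8 by ELISA in primary human skin co-culture (keratinocytes plus fibroblasts) 24 h post-dose, DMSO as baseline. Cytotoxicity assessed in parallel by sulforhodamine B total-protein staining.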

Read-out in experiment [15]: Plasminogen activator inhibitor-1 (PAI1), SERPINE1 (gene 5054)
The experiment is described as follows: BSK_MyoF_PAI1: BioMAP Diversity Plus: MyoF Assay for Plasminogen activator inhibitor-1 (PAI1) Biomarker Activity (AID 2284256).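 As to outcome: PAI-1 protein level measured by ELISA in fibroblast cultures; PAI-1 read 24 h after compound addition.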 To be noted: primary human lung fibroblasts. The essentials:
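Human lung fibroblasts (MyoF system) were exposed to test chemicals for 24 h, then PAI-1 was quantified by ELISA. Activity was fitted in the positive (signal-gain) direction relative to DMSO vehicle as baseline.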

Read-out in another experiment: CD69, CD69 (gene 969)
The experiment is described as follows: BSK_IMphg_CD69: BioMAP Diversity Plus: IMphg Assay for CD69 Biomarker Activity (AID 2284257). To be noted: primary human endothelial cells with macrophages. In outline:
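Readout is ELISA for CD69 in primary human venular endothelial cell/macrophage co-culture, taken at 24 h post-dosing. SRB staining of parallel cultures gauged overt cytotoxicity; signal increase versus DMSO defined activity.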

Read-out in experiment [16]: Interleukin 17F (IL17F), IL17F (gene 112744)
The experiment in a line: BSK_BT_xIL17F: BioMAP Diversity Plus: BT Assay for Interleukin 17F (IL17F) Biomarker Activity (AID 2284243). The note with it: primary human B cells with PBMC. In outline: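 Human B cells co-cultured with PBMC; secreted IL-17F quantified by LumineX xMAP 24 hours after chemical dosing. Activity fitted in the positive direction against DMSO negative control as baseline.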

Read-out in experiment [17]: Actin alpha 1 (ACTA1), ACTA1 (gene 58)
The experiment in a line: BSK_MyoF_ACTA1: BioMAP Diversity Plus: MyoF Assay for Actin alpha 1 (ACTA1) Biomarker Activity (AID 2284244). The note with it: primary human lung fibroblasts. The essentials:
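ELISA read-out of a-SMA in primary human lung fibroblast cultures, 24 h post-dosing. Activity scored in the positive direction versus DMSO baseline.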

Read-out in experiment [18]: Interleukin 2 (IL2), IL2 (gene 3558)
The experiment in a line: BSK_BT_xIL2: BioMAP Diversity Plus: BT Assay for Interleukin 2 (IL2) Biomarker Activity (AID 2284245). The note with it: primary human B cells with PBMC. The essentials: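 Readout: supernatant IL-2 via Luminex xMAP after 24 h chemical dosing of a B cell/PBMC primary human co-culture. DMSO serves as negative control and baseline; increases in signal were fitted.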

Read-out in experiment [19]: Macrophage Inflammatory Protein-1 Alpha (MIP1a), CCL3 (gene 6348)
The experiment in a line: BSK_IMphg_MIP1a: BioMAP Diversity Plus: IMphg Assay for Macrophage Inflammatory Protein-1 Alpha (MIP1a) Biomarker Activity (AID 2284255). To be noted: primary human endothelial cells with macrophages. The essentials:
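MIP-1a protein levels were quantified by ELISA after 24 h treatment of human endothelial cell–macrophage co-cultures, compared with DMSO. Parallel cultures were fixed with TCA and stained with 0.1% SRB to gauge overt cytotoxicity.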

Several values for one entry are separate records, joined by “and”; a condition that tells them apart may be missing. Identical values can stand only once. Records with an inconclusive call do not appear. Some compounds were tested as several samples or in several runs, with calls that do not always agree. Activity calls are given as the source filed them. The calls were made as follows, unless noted: active = hit-call score of the fitted dose curve at least 0.9, where 1 is the maximum; inactive = score below 0.9.

The term AC50 denotes the concentration at which the activity in the assay is half-maximal. Turning to `CC#C[C@]1(O)CC[C@H]2[C@@H]3CCC4=CC(=O)CCC4=C3[C@@H](c3ccc(N(C)C)cc3)C[C@@]21C`, the AC50 was 13.5 µM (active) and 18.4 µM (active) in experiment [1]; 27.4 µM (active) and 21.6 µM (active) in experiment [2]; 22.9 µM (active) and 25.2 µM (active) in [3].
Regarding `FC(F)(I)C(F)(F)C(F)(F)C(F)(F)C(F)(F)C(F)(F)I`, the AC50 in experiment [4] is 4.42 µM (active) [middle of 5 runs]; in experiment [5] it was 4.38 µM (active) [middle of 5 runs]; in experiment [6], 8.27 µM (active) [middle of 5 runs]; in [8], 9.38 µM (active) [middle of 5 runs]; in experiment [9], 6.79 µM (active) [middle of 5 runs]; in [10], 14 µM (active) and 10.1 µM (active). The AC50 in [11] is 5.16 µM (active) [middle of 5 runs]; in experiment [12] it was 6.91 µM (active) [middle of 5 runs]; in experiment [13], 39.8 µM (active) [middle of 5 runs]; in experiment [14], 6.35 µM (active) [middle of 5 runs]; in experiment [15], 6 µM (active) [middle of 5 runs]; in the experiment with CD69, CD69 (gene 969), 37.9 µM (active) [middle of 5 runs]. The outcome in experiment [7] and in [10] was inactive.
As to `OCCC(F)(F)C(F)(F)C(F)(F)C(F)(F)C(F)(F)C(F)(F)F`, the AC50 in [4] was 54.6 µM (active); in [16], 5.95 µM (active); in [10], 30 µM (active) and 46.9 µM (active); in experiment [11], 55 µM (active) and 57.4 µM (active); in experiment [19] it was 42.4 µM (active). For the same compound, the result in experiment [4], in experiment [5], in experiment [1], in [16], in experiment [17] and in [18] was inactive. Further, the result in [6], in experiment [7], in experiment [8], in experiment [9], in [12] and in experiment [13] was inactive. Moreover, the outcome in [14] was “inactive”; in [19], “inactive”; in experiment [15], “inactive”; with CD69, CD69 (gene 969), “inactive”.
For the compound `C[C@@H]1C[C@H]2[C@@H]3CCC4=CC(=O)C=C[C@]4(C)[C@@]3(F)[C@@H](O)C[C@]2(C)[C@@]1(O)C(=O)COP(=O)(O)O`, the outcome in [4], in [5], in experiment [16], in experiment [17], in [6] and in [7] was inactive. The outcome in experiment [8], in experiment [9], in [10], in experiment [11], in experiment [12] and in [14] was inactive. Besides, the outcome in experiment [15] is “inactive”; with CD69, CD69 (gene 969), “inactive”. For the same compound, the AC50 in experiment [16] is 0.277 µM (active); in experiment [17], 0.267 µM (active); in [18], 807 nM (active) and 148 nM (active); in [11] it was 1.1 µM (active); in [13], 1.04 µM (active) and 1.15 µM (active); in [19], 946 nM (active) and 574 nM (active).
Take `CC1=C(/C=C/C(C)=C/C=C/C(C)=C/C(=O)O)C(C)(C)CCC1`: the compound was called inactive in experiment [1] and in experiment [3].
Consider `CN1CCC[C@H]1c1cccnc1`, for which, in experiment [1], the compound was classed as inactive.
